Values without a mark were called inactive.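 How the source made its calls: active = AUC reduced over 20% with Padj below 0.05 in at least 2 of 3 replicates; inactive = otherwise.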
Assays:
Test in all cases: growth AUC relative to DMSO control (median of replicates) (fraction); higher = more growth (less inhibition), active = hit call of the paper
Details in all cases: 20 µM; 24 h
Akkermansia muciniphila = tested on: Akkermansia muciniphila
Summary of the method: (§1)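 Each value is the median of three biological replicates, grown on separate days, of a gut bacterial monoculture incubated anaerobically at 37 °C in mGAM with 20 µM compound (1% DMSO). Cultures started at OD600 0.05 and were read at OD600 hourly for 24 h, with the minimum OD set to 0. Area under the growth curve was normalised to the plate median of solvent-only wells, or to row and column medians on the industrial chemical plate.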

Bacteroides caccae = tested on: Bacteroides caccae
Summary of the method: as §1

Bacteroides clarus = tested on: Bacteroides clarus
Summary of the method: as §1

Bacteroides dorei = tested on: Bacteroides dorei
Summary of the method: as §1

Bacteroides stercoris = tested on: Bacteroides stercoris
Summary of the method: as §1

[1] = tested on: Bacteroides thetaiotaomicron
Summary of the method: as §1

Bacteroides uniformis = tested on: Bacteroides uniformis
Summary of the method: as §1

[2] = tested on: Bifidobacterium longum subsp. longum
Summary of the method: as §1

Clostridium difficile = tested on: Clostridium difficile
Summary of the method: as §1

Collinsella aerofaciens = tested on: Collinsella aerofaciens
Summary of the method: as §1

Coprococcus comes = tested on: Coprococcus comes
Summary of the method: as §1

Escherichia coli ED1a = tested on: Escherichia coli ED1a
Summary of the method: as §1

Escherichia coli IAI1 = tested on: Escherichia coli IAI1
Summary of the method: as §1

Eubacterium rectale = tested on: Eubacterium rectale
Summary of the method: as §1

[3] = tested on: Fusobacterium nucleatum subsp. animalis
Summary of the method: as §1

Lactobacillus gasseri = tested on: Lactobacillus gasseri
Summary of the method: as §1

Lactobacillus paracasei = tested on: Lactobacillus paracasei
Summary of the method: as §1

Odoribacter splanchnicus = tested on: Odoribacter splanchnicus
Summary of the method: as §1

[4] = tested on: Parabacteroides distasonis
Summary of the method: as §1

Parabacteroides merdae = tested on: Parabacteroides merdae
Summary of the method: as §1

Compound | growth AUC (Akkermansia muciniphila) | growth AUC (Bacteroides caccae) | growth AUC (Bacteroides clarus) | growth AUC (Bacteroides dorei) | growth AUC (Bacteroides stercoris) | growth AUC [1] | growth AUC (Bacteroides uniformis) | growth AUC [2] | growth AUC (Clostridium difficile) | growth AUC (Collinsella aerofaciens) | growth AUC (Coprococcus comes) | growth AUC (Escherichia coli ED1a) | growth AUC (Escherichia coli IAI1) | growth AUC (Eubacterium rectale) | growth AUC [3] | growth AUC (Lactobacillus gasseri) | growth AUC (Lactobacillus paracasei) | growth AUC (Odoribacter splanchnicus) | growth AUC [4] | growth AUC (Parabacteroides merdae)
COCCCNc1nc(NC(C)C)nc(SC)n1 | 0.847 | 0.981 | 0.976 | 0.989 | 0.977 | 0.957 | 0.982 | 0.985 | 0.963 | 0.993 | 0.963 | 1.01 | 0.986 | 0.914 | 0.904 | 1.04 | 0.943 | 0.954 | 1.01 | 0.992
COC1CCC2(CC1)NC(=O)C(c1cc(C)ccc1C)=C2O (stereo not given) | 0.863 | 0.974 | 1.05 | 1.02 | 1.12 | 1.01 | 1.01 | 1.09 | 1.02 | 1.05 | 1.02 | 1.03 | 1.02 | 1.13 | 1.13 | 0.95 | 1.05 | 1.05 | 1.01 | 1.08
CCSC(=O)COc1ccc(Cl)cc1C | 0.952 | 0.977 | 0.982 | 0.905 | 0.997 | 0.751 (active) | 1.03 | 1.04 | 1.04 | 0.966 | 0.981 | 0.973 | 0.986 | 1.03 | 1 | 0.874 | 1.08 | 0.901 | 1.05 | 0.992
Nc1nc2ccccc2[nH]1 | 1.06 | 0.96 | 1.01 | 0.911 | 1.01 | 1.02 | 0.94 | 1.03 | 0.973 | 0.943 | 0.971 | 0.976 | 0.986 | 1.08 | 0.932 | 0.883 | 0.969 | 0.942 | 0.615 | 0.933
CCOC(=O)Nc1cccc(OC(=O)Nc2cccc(C)c2)c1 | 1.05 | 0.951 | 0.948 | 0.882 | 0.932 | 0.979 | 1.02 | 1.02 | 0.966 | 0.901 | 0.963 | 0.94 | 0.953 | 1.01 | 0.974 | 0.896 | 1.01 | 1.08 | 0.913 | 0.932
CN(C)C(N)=O | 1.05 | 0.949 | 0.998 | 0.982 | 1.05 | 0.99 | 0.971 | 0.973 | 1.03 | 0.977 | 0.993 | 1.01 | 0.953 | 0.967 | 1.01 | 0.983 | 1.03 | 1.03 | 0.968 | 1.01
CCOC(=O)C(C)Oc1ccc(Oc2cnc3cc(Cl)ccc3n2)cc1 (stereo not given) | 1.01 | 0.978 | 0.953 | 0.942 | 1.01 | 0.992 | 0.932 | 1.06 | 1.03 | 1.02 | 1.01 | 0.997 | 1.04 | 1.09 | 1.03 | 1.04 | 0.95 | 1.02 | 0.971 | 0.956
Nc1cccc(O)c1 | 0.979 | 1.03 | 1.02 | 1 | 0.939 | 1.03 | 1.03 | 1.06 | 1.03 | 0.998 | 1.06 | 1.01 | 1.01 | 0.984 | 1 | 1.04 | 0.94 | 0.975 | 0.993 | 1
O=S(=O)(Oc1ccc(Cl)cc1)c1ccccc1 | 0.785 | 0.959 | 0.967 | 0.941 | 0.874 | 0.964 | 0.972 | 1.01 | 1 | 0.978 | 0.997 | 0.981 | 0.967 | 0.874 | 0.872 | 0.99 | 1.08 | 0.987 | 0.974 | 0.957
C=CCc1ccc(OC)c(OC)c1 | 1.02 | 1.04 | 0.998 | 1.06 | 1.01 | 1.03 | 1.04 | 1.11 | 0.984 | 1.03 | 1.01 | 0.994 | 1.04 | 1 | 1.06 | 1.03 | 1 | 0.694 (active) | 1.3 | 1.04
COC(=O)c1csc(C)c1S(=O)(=O)NC(=O)n1nc(OC)n(C)c1=O | 1.17 | 0.981 | 1 | 0.967 | 1.02 | 0.993 | 0.955 | 1.04 | 0.931 | 0.956 | 1.01 | 1 | 0.971 | 1.11 | 0.942 | 0.805 | 0.993 | 0.982 | 0.801 | 0.99
O=C(O)c1cccc2nnsc12 | 0.935 | 0.996 | 0.998 | 0.964 | 0.963 | 1.01 | 1.01 | 1.03 | 0.99 | 0.977 | 0.996 | 0.989 | 0.991 | 1.01 | 0.982 | 0.936 | 0.909 | 1.03 | 0.999 | 0.998
Cn1cc(C(=O)Nc2ccccc2-c2cc(F)c(F)c(F)c2)c(C(F)F)n1 | 0.832 | 0.995 | 0.937 | 0.972 | 0.931 | 0.93 | 0.984 | 0.919 | 0.98 | 0.987 | 0.97 | 0.985 | 0.987 | 0.937 | 0.873 | 0.995 | 0.943 | 0.964 | 0.916 | 0.937
CCCCCCCCCCCC[N+](C)(C)Cc1ccc(CC)cc1.[Cl-] | 0.765 | 0.0238 (active) | 0.234 (active) | 0.92 | 0.00577 (active) | 0.00582 (active) | 0.0211 (active) | 0.665 (active) | 0.73 | 0.502 (active) | 0.374 (active) | 0.981 | 0.945 | 0.863 | 0.902 | 0.651 (active) | 0.708 | 0.973 | 0.671 (active) | 0.708 (active)
CCCOc1nc2ccc(I)cc2c(=O)n1CCC | 0.956 | 0.995 | 0.896 | 1.01 | 0.905 | 0.936 | 0.95 | 0.937 | 0.964 | 0.952 | 1.04 | 0.991 | 0.974 | 0.996 | 0.973 | 0.833 | 0.976 | 1.05 | 0.647 (active) | 0.923
O=C(O)COc1cc(N2C(=O)C3=C(CCCC3)C2=O)c(F)cc1Cl | 0.82 | 0.999 | 0.98 | 0.968 | 1.08 | 0.975 | 1.05 | 1.04 | 1.02 | 0.967 | 1.01 | 1.01 | 1 | 1.03 | 1.02 | 0.967 | 1.05 | 1.03 | 1.03 | 1.04
